Experimental data taken from ChEMBL document CHEMBL4513216, “Probing the Open Global Health Chemical Diversity Library for Multistage-Active Starting Points for Next-Generation Antimalarials” (ACS Infect Dis, 2020).
The whole screen tested about 69,000 compounds, of which about 8,600 (12%) showed an effect of 50% or more. The sample holds strong results, similar compounds and a random draw of the others, so the mix is not that of the screen.

System: Plasmodium berghei
Experiment: Screen against P. berghei liver stage (PbLuc), transformed with Luciferase, at 10uM
Assay type: functional, HepG2
Settings: tested at 10 uM

| Compound | INHIBITION [%] |
| --- | --- |
| Cc1cccc(NC(=O)Nc2c[nH]c(=O)[nH]c2=O)c1C | -13.6 |
| Cc1cnn(CC2CCCN2Cc2noc(C)n2)c1 (stereo not drawn) | 9.14 |
| Cc1nnc(N2CCOC(C)(C(=O)NC3CCCC3)C2)c2ccccc12 (stereo not drawn) | 4.41 |
| CCCn1cc(CN2CCCC2c2nccc(CN(C)C)n2)cn1 (stereo not drawn) | 25.6 |
| CC(C)OCc1nn(C)c2c1CN(Cc1cccs1)CC2 | 35.8 |
| COC(=O)c1cccc(S(=O)(=O)NC(=O)COC2CCCC2)c1 | 15.5 |
| CC(C)(C)Nc1c(C2CCN(C(=O)C(C)(C)C)CC2)nc2ccccn12 | 30.3 |
| OC1(CN2CCCCC2)CCN(c2cc(C(F)(F)F)ccn2)C1 (stereo not drawn) | 33.9 |
| CCNC(=O)C(C)NC(=O)c1cnc(-c2ccc(C)cc2C)s1 (stereo not drawn) | 50.5 |
| Cc1ccc(-c2noc(CN3CC(n4cc(C)cn4)C3)n2)cc1 | 90.9 |
| O=C(O)[C@]12CCCN(Cc3ccco3)C[C@H]1CN(c1ncccn1)C2 | 42.6 |
| C[C@@H]1C[C@H](C(F)(F)F)n2nc(C3CCN(S(=O)(=O)N(C)C)CC3)cc2N1 | -2.11 |
| Cc1noc(C)c1-c1cncc(C2CCCN2Cc2cncnc2)n1 (stereo not drawn) | 22.2 |
| c1ncn(CC2CCCN(Cc3csc(-c4ccsc4)n3)C2)n1 (stereo not drawn) | -12.2 |
| CCS(=O)(=O)Nc1ccc2c(c1)OCC(C)(C)C(=O)N2C | 25.8 |
| O=C(NCC(F)(F)F)c1ccc(-n2cncn2)nn1 | -17.8 |
| CN1CCCN(C(=O)c2cnsn2)c2cc(F)ccc21 | 7.77 |
| Cc1ccc(N2CC[C@H]3CO[C@H](CN(C)Cc4ccco4)[C@H]3C2)nn1 | 53.4 |
| Cc1ncc(CN(C)C(=O)Nc2cccc(N3CCOC3=O)c2)s1 | 28 |
| Cc1cc(C)n(CCC(=O)N2CCC(c3nc(C)no3)CC2)n1 | 47.4 |
| CS(=O)(=O)N1CCCC(Cc2ccnc3ccncc23)CC1 (stereo not drawn) | 19.6 |
| Cc1nc(C)n(CC2CCCN(c3ccc(C#N)cn3)C2)n1 (stereo not drawn) | -10.6 |

| Compound | INHIBITION [%] |
| --- | --- |
| CCN(CC)S(=O)(=O)N(C)Cc1ccc2c(c1)OCCO2 | -85 |
| CCCc1nc(C)cc(N2CCC3(CCC(=O)N(C4CC4)C3)CC2)n1 | -23.5 |
| CCc1nnc(CN2CCCN(C(=O)c3ccccn3)CC2)o1 | -47.6 |
| COc1ccccc1CC(=O)N1CCC(NCc2ccc(C)o2)CC1 | 29.375 |
| CCCC(O)CN1CCC(=O)N(CC2CC2)Cc2cc3c(cc21)OCO3 (stereo not drawn) | 10.9 |
| CN(C)S(=O)(=O)N1C[C@H]2CC[C@@H](C1)N(CCC(=O)NCc1ccco1)C2 | 66.9 |
| CC(C(=O)Nc1ncccn1)N1CCC(n2ccnc2)CC1 (stereo not drawn) | 54.4 |
| c1cc(CN2CCCC3(COCCN(Cc4c[nH]nn4)C3)C2)cs1 (stereo not drawn) | -4.88 |
| COCC1CN(Cc2ccc(OC)cc2)Cc2nn(C)cc21 (stereo not drawn) | 93.3 |
| Cc1nc(CN2CCN(c3ncnc4ccccc34)CC2)no1 | 94.1 |
| CCc1noc(C(C)N2CCC(O)CC2)n1 (stereo not drawn) | 37.9 |
| CCN1CCC(CNCc2c[nH]nc2C(C)(C)C)C1 (stereo not drawn) | 11.4 |
| CCC(CC)Cn1ncc(N2CCOCC2)cc1=O | 23.8 |
| Cc1nc(CN(C)C(=O)c2cccc(CC3CCNCC3)c2)no1 | 34 |
| Cc1cccc(C(=O)NCc2ccc(N3CCCCCC3)nc2)n1 | 87.3 |
| Cc1cnc(N2CCOC3(CCCN(c4ncccn4)C3)C2)nc1 (stereo not drawn) | 0.804 |
| CN(C)CCN1C[C@@H]2CN(C(=O)C3CC=CC3)C[C@@H]2C1=O | 8.31 |
| O=C(NCC1(O)CCCC1)c1ccc2nsnc2c1 | -47 |
| Cc1c(Cl)c(C(=O)NCc2ccc(F)cc2)nn1C | -6.18 |
| O=c1c(NCCO)c(N2CCN(c3ccccc3)CC2)c1=O | 29.8 |
| Cc1cnc(N2Cc3cnn(Cc4ccc(F)cc4)c3C2)nc1N(C)C | 77.6 |
| CCN(Cc1cccc(Cl)c1)Cc1ncc(C(C)(C)C)o1 | 49 |

| Compound | INHIBITION [%] |
| --- | --- |
| COC[C@@]12CCO[C@@H]1CCN(C(=O)COc1ccc(C)cc1)C2 | -3.52 |
| Cn1c(CN2CCCC(Cn3cncn3)C2)nc2ccccc21 (stereo not drawn) | 33.1 |
| CC(C)CN1CC(O)CN(S(=O)(=O)c2ccc(F)cc2)CC1=O (stereo not drawn) | 34.3 |
| CC(NC(=O)Cn1ccc(=O)n(C)c1=O)c1cc(F)ccc1F (stereo not drawn) | -35.7 |
| O=C(c1cccn1Cc1cccs1)N1CCN2CCCCC2C1 (stereo not drawn) | 33.3 |
| COc1ccc(-c2cnc3c(c2)CN(C2CC2)C(=O)CCN3)cc1 | 7.09 |
| Cn1cccc1CN1CCc2c(nc(-c3ccccn3)[nH]c2=O)C1 | 6.32 |
| CNCC[C@H]1CC(C)(C)Oc2ccc(OCC3CC3)cc21 | 42.6 |
| CC(=O)N1CC2(CCNCC2)c2cc(C)ccc21 | 7.77 |
| COCC(=O)Nc1cnc(N2CCOCC2)nc1 | 26.9 |
| O=C(Cn1cc(Cl)cn1)N1CCCC(c2ccn[nH]2)C1 (stereo not drawn) | 28 |
| CN(C)S(=O)(=O)N1C[C@H]2CC[C@@H](C1)N(Cc1ccc3nsnc3c1)C2 | 45.1 |
| Oc1coc2cc(OC[C@@H]3CCCN4CCCC[C@H]34)ccc12 | 56.2 |
| CN(CCCc1cnn(C)c1)Cc1cc2n(n1)CCCNC2 | 49.4 |
| CC(Cc1cccs1)NC(=O)CCn1cccn1 (stereo not drawn) | 9.14 |
| OC(CN1CCN(Cc2ccccc2)CC1)C1CC1 (stereo not drawn) | -20.5 |
| CC(=O)N(Cc1ncc(C)o1)C1CCN(Cc2cnc(C)s2)C1 (stereo not drawn) | 14.2 |
| CCCN(Cc1cnn(C)c1)S(=O)(=O)c1ccc(F)c(C#N)c1 | -32.4 |
| COC(=O)CC1CCN(C(=O)Nc2ccc(-c3ccn[nH]3)cc2)C1 (stereo not drawn) | 37.7 |
| O=C(c1cnccn1)N1CCCC2(COCCN(CC3CC3)C2)C1 (stereo not drawn) | 37 |
| O=C(c1cc[nH]n1)N1CCCC(c2cc(C(F)(F)F)[nH]n2)C1 (stereo not drawn) | 25.1 |
| CC1(C)CN(Cc2cc(C3CCCCC3)no2)CC[C@]1(C)O | 47.7 |

| Compound | INHIBITION [%] |
| --- | --- |
| NC(=O)COc1ccc(CN2CC[C@@]3(O)CCCC[C@H]3C2)cc1Cl | 16.8 |
| C1CCC(NC2CCCN(Cc3noc(C4CC4)n3)C2)C1 (stereo not drawn) | 17.3 |
| CCCC(C)C(=O)Nc1ccc(OC)nc1N1CCN(C(C)=O)CC1 (stereo not drawn) | 29.4 |
| CCC1(CC)Cc2ccccc2-c2nc(NCCO)[nH]c(=O)c21 | 64 |
| COc1ccc2oc(C(C)NC(=O)NCC(C)(C)C(N)=O)c(C)c2c1 (stereo not drawn) | 42.3 |
| CNC(=O)c1cn2cc(-c3cccc(Cl)c3)n(CC3CC3)c(=O)c2n1 | 55.4 |
| CCN1CCC2(COCc3c(C)nc(N(C)C)nc32)C1 (stereo not drawn) | 2.59 |
| COc1cccc(CN2CC(=O)N(c3ccccc3C)CC2C)c1OC (stereo not drawn) | 17.8 |
| Cc1ccc(C(=O)N2CCCN(Cc3cccs3)CC2)c(=O)[nH]1 | 17.68 |
| CCc1nnc(CN(C)Cc2cccc(C(=O)Nc3ccnn3C)c2)o1 | 35 |
| NCC(=O)N1CCC(c2cccc(Oc3ccccc3)n2)CC1 | 75.9 |
| CCN1CCN(c2nsc(-c3cccnc3)c2C#N)CC1 | 36.6 |
| COCCN1CCC(NCc2c(F)cccc2F)C1 (stereo not drawn) | 25.4 |
| Cc1nc(N2CCC(C(O)c3nccn3C)CC2)c2c(C)noc2n1 (stereo not drawn) | 52.2 |
| Fc1ccc(-c2nc(CNC3CCc4ncnn4C3)co2)cc1 (stereo not drawn) | 23.7 |
| O=C(C1CC1)N1CC[C@H]2[C@@H]1CCC(=O)N2c1ccccc1 | 12.1 |
| CCOCCN1CCN(c2ccc(CN(C)C)cn2)CC1 | 7.24 |
| COCCNC(=O)C1CN(Cc2ccsc2)Cc2ccnn2C1 (stereo not drawn) | 5.36 |
| CCS(=O)(=O)NCCCNc1ncnc2cc(F)c(F)cc12 | -30.5 |
| c1ccc(Cn2ccnc2CNCC2CCCN2c2cccnn2)cc1 (stereo not drawn) | 4.71 |
| COCc1ccccc1CNC(=O)CN1CCCC1c1noc(C)n1 (stereo not drawn) | -1.05 |
| COc1ccc2c(c1)OCC(Cc1cnc(N)c(C)c1)C2 (stereo not drawn) | 55.9 |

| Compound | INHIBITION [%] |
| --- | --- |
| O=C(NCC(=O)N1CCCC1Cc1cccc(F)c1)c1ccccn1 (stereo not drawn) | -6.51 |
| O=C(Nc1cnn(COc2ccc(F)cc2Cl)c1)C1CC1 | 71.3 |
| NC(=O)C1CCN(C(=O)CCn2c(C(F)(F)F)cc3cccnc32)CC1 | 1.5 |
| Cc1nc(C)n(CC2CN(c3nnc(C)c(C)c3C#N)CCO2)n1 (stereo not drawn) | -27.3 |
| Cc1nnc(N2C[C@H]3OCC[C@H]3[C@H](C(=O)NCC3CC3)C2)s1 | 66.9 |
| CN1CCN(C(=O)[C@@H]2CN(C)C[C@]23COc2ccc(F)cc2C3=O)CC1 | 24.2 |
| O=C(O)CCn1ccc2cc(Br)ccc21 | 24.7 |
| CN(C)C(=O)CN1CCCC(c2cncc(-c3cccc(Cl)c3)n2)C1 (stereo not drawn) | 35.2 |
| O=c1[nH]c(-c2ccccc2)nc2c1CCN(S(=O)(=O)N1CCCC1)C2 | 9 |
| Cc1nc(N2CCCC2)nc2c1CCN(C(=O)NC1CCCC1)CC2 | -6.23 |
| Cn1cc(Cl)cc1C(=O)N1CCN(CCc2cccs2)CC1 | 23.73 |
| CSc1ccc(C(=O)C2CCCN(C(=O)CCCn3cncn3)C2)cc1 (stereo not drawn) | 22.2 |
| COCCn1c2c(ccc1=O)CC(NCc1cccnc1OC)CC2 (stereo not drawn) | 41.2 |
| CC(=O)Nc1nc(C2CCN(C(=O)C3CCC3)CC2)cs1 | 36.7 |
| CC(C)c1nc2cc(NC(=O)c3n[nH]c4c3CCC4)ccc2n1C | 62.2 |
| O=C(CC1CC1)N[C@@H]1CN(Cc2ccc(F)cc2)C[C@@H]2CCCO[C@@H]21 | -6.23 |
| CSc1c(CC(=O)O)n(C)c2ccccc12 | -9.98 |
| COCCNC(=O)C1CN(Cc2nccs2)Cc2ccnn2C1 (stereo not drawn) | 29.9 |
| O=C1CC(c2cccs2)c2cnn(C3CCCC3)c2N1 (stereo not drawn) | 14.4 |
| CS(=O)(=O)N1CCC(NC(=O)COc2cccc(Cl)c2)CC1 | -35.7 |
